# Measured values published in the supplement of paper PMC9023506.
# Where a name gives a salt, the structure may show the parent alone.
# Test system: Danio rerio larvae (5 dpf)
# Test: activity during first hour (no stimuli), difference vs DMSO (percentage points (treated minus DMSO)); higher = more of the behaviour than the DMSO vehicle control
# Settings: 10 µM; exposure time: 3 h pre-incubation + 3 h imaging
# Description: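 5-dpf wild-type zebrafish larvae were imaged in 96-well plates. They were treated with 190 Tocris FDA-approved drugs at 10 µM (1 µl/ml DMSO) for 3 h before and 3 h during imaging at 28.5 °C, 48 larvae per drug. Automated image analysis gave % time moving and optomotor responses. Values are drug group mean minus DMSO vehicle mean (n=844), in percentage points, for 10 behaviours.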
row,Structure (SMILES),activity during first hour
1,CCC(C)(C)C(=O)O[C@H]1C[C@@H](C)C=C2C=C[C@H](C)[C@H](CC[C@@H]3C[C@@H](O)CC(=O)O3)[C@H]21 [Simvastatin],7.12
2,NC(=O)N1c2ccccc2C=Cc2ccccc21 [Carbamazepine],-2.68
3,O=C(O)c1cc(/N=N/c2ccc(S(=O)(=O)Nc3ccccn3)cc2)ccc1O [Sulfasalazine],13.5
4,C[C@@H](O[C@H]1OCCN(Cc2n[nH]c(=O)[nH]2)[C@H]1c1ccc(F)cc1)c1cc(C(F)(F)F)cc(C(F)(F)F)c1 [Aprepitant],-7.38
5,CC(C)n1c(/C=C/C(O)CC(O)CC(=O)O)c(-c2ccc(F)cc2)c2ccccc21 (stereo not given) [Fluvastatin sodium],1.98
6,COc1cc(N)c(Cl)cc1C(=O)NC1CCN(CCCOc2ccc(F)cc2)CC1OC (stereo not given) [Cisapride],1.47
7,COCCc1ccc(OCC(O)CNC(C)C)cc1 (stereo not given) [Metoprolol tartrate],5.56
8,C[C@H]1O[C@H](O[C@H]2[C@H](O)[C@@H](O)[C@@H](O[C@H]3[C@H](O)[C@@H](O)C(O)O[C@@H]3CO)O[C@@H]2CO)[C@H](O)[C@@H](O)[C@@H]1N[C@H]1C=C(CO)[C@@H](O)[C@H](O)[C@H]1O (stereo not given in full) [Acarbose],-0.41
9,COc1cccc2c1C(=O)c1c(O)c3c(c(O)c1C2=O)C[C@@](O)(C(=O)CO)C[C@@H]3O[C@H]1C[C@H](N)[C@H](O)[C@H](C)O1 [Doxorubicin hydrochloride],-5.82
10,CCC(=O)O[C@]1(C(=O)SCF)[C@H](C)C[C@H]2[C@@H]3C[C@H](F)C4=CC(=O)C=C[C@]4(C)[C@@]3(F)[C@@H](O)C[C@@]21C [Fluticasone propionate],7.17
11,CN/C(=N\CCSCc1nc[nH]c1C)NC#N [Cimetidine],3.11
12,CC(C)(C#N)c1cc(Cn2cncn2)cc(C(C)(C)C#N)c1 [Anastrozole],3.37
13,C/C(O)=C(\C#N)C(=O)Nc1ccc(C(F)(F)F)cc1 [Teriflunomide],-8.27
14,CNCc1ccc(-c2[nH]c3cc(F)cc4c3c2CCNC4=O)cc1 [Rucaparib camsylate],-13.6
15,C[C@@H]1C[C@H]2[C@@H]3CCC4=CC(=O)C=C[C@]4(C)[C@@]3(F)[C@@H](O)C[C@]2(C)[C@@]1(O)C(=O)CO [Dexamethasone],15
16,N#Cc1ccc(C(c2ccc(C#N)cc2)n2cncn2)cc1 [Letrozole],-3.63
17,CN1CCC[C@@H]1Cc1c[nH]c2ccc(CCS(=O)(=O)c3ccccc3)cc12 [Eletriptan hydrobromide],4.26
18,COc1cc2nc(N3CCN(C(=O)c4ccco4)CC3)nc(N)c2cc1OC [Prazosin hydrochloride],-3.12
19,CCCC1O[C@@H]2C[C@H]3[C@@H]4CCC5=CC(=O)C=C[C@]5(C)[C@H]4[C@@H](O)C[C@]3(C)[C@]2(C(=O)CO)O1 (stereo not given in full) [Budesonide],4.76
20,CCOC(=O)C1=C(COCCN)NC(C)=C(C(=O)OC)C1c1ccccc1Cl (stereo not given) [Amlodipine besylate],2.38

row,Structure (SMILES),activity during first hour
1,O=C(O[C@@H]1C[C@@H]2C[C@H]3C[C@H](C1)N2CC3=O)c1c[nH]c2ccccc12 [Dolasetron mesylate],-1.16
2,CN(C)CC/C=C1/c2ccccc2COc2ccc(CC(=O)O)cc21 [Olopatadine hydrochloride],-0.591
3,Clc1ccc2nsnc2c1NC1=NCCN1 [Tizanidine hydrochloride],-14.2
4,COc1ccccc1OCC(O)CN1CCN(CC(=O)Nc2c(C)cccc2C)CC1 (stereo not given) [Ranolazine dihydrochloride],10.4
5,OCc1cc(C(O)CNCCCCCCOCCCCc2ccccc2)ccc1O (stereo not given) [Salmeterol xinafoate],14.1
6,CCc1ccc(CCOc2ccc(CC3SC(=O)NC3=O)cc2)nc1 (stereo not given) [Pioglitazone hydrochloride],-5.36
7,CC#C[C@]1(O)CC[C@H]2[C@@H]3CCC4=CC(=O)CCC4=C3[C@@H](c3ccc(N(C)C)cc3)C[C@@]21C [Mifepristone],-3.58
8,CN1CCN(CCCN2c3ccccc3Sc3ccc(Cl)cc32)CC1 [Prochlorperazine dimaleate],10.4
9,CCCCC1=NC2(CCCC2)C(=O)N1Cc1ccc(-c2ccccc2-c2nnn[nH]2)cc1 [Irbesartan],3.29
10,CC(C)N(CCCCOCC(=O)NS(C)(=O)=O)c1cnc(-c2ccccc2)c(-c2ccccc2)n1 [Selexipag],4.1
11,C=C1[C@H](CO)[C@@H](O)C[C@@H]1n1cnc2c(=O)[nH]c(N)nc21 [Entecavir],-1.96
12,CN1CCC[C@@H]1CCO[C@](C)(c1ccccc1)c1ccc(Cl)cc1 [Clemastine fumarate],4.9
13,CCc1nc(N)nc(N)c1-c1ccc(Cl)cc1 [Pyrimethamine],-0.915
14,CS(=O)(=O)CCNCc1ccc(-c2ccc3ncnc(Nc4ccc(OCc5cccc(F)c5)c(Cl)c4)c3c2)o1 [Lapatinib],-5.32
15,CCc1c2c(nc3ccc(OC(=O)N4CCC(N5CCCCC5)CC4)cc13)-c1cc3c(c(=O)n1C2)COC(=O)[C@]3(O)CC,-4.43
16,COCCCOc1cc(C[C@@H](C[C@H](N)[C@@H](O)C[C@H](C(=O)NCC(C)(C)C(N)=O)C(C)C)C(C)C)ccc1OC [Aliskiren hemifumarate],-4.92
17,N#C[C@@H]1C[C@@H]2C[C@@H]2N1C(=O)[C@@H](N)C12CC3CC(CC(O)(C3)C1)C2 [Saxagliptin hydrochloride],1.74
18,Cc1ccc(O)c([C@H](CCN(C(C)C)C(C)C)c2ccccc2)c1 [Tolterodine L-tartrate],1.86
19,CCCCC(=O)N(Cc1ccc(-c2ccccc2-c2nnn[nH]2)cc1)[C@H](C(=O)O)C(C)C [Valsartan],4.88
20,CC(C)(C(=O)c1cccnc1)c1cccnc1 [Metyrapone],-5.92
